These entries were drawn from the full list.
aSyn UTR act: Activators working through SNCA 5'UTR binding (MLPCN); alpha-synuclein 5'UTR reporter, activators screen; activity score, % (tested at 7.5 µM), hits read low; actives 7.1% (n = 300,000); AID 1814; in the data active = activity score below about -60%
Numbers without * were called inactive.

SMILES | aSyn UTR act
CCCc1nn(C)c(C(=O)Nc2ccc(Cl)cc2)c1Cl | -79*
CC(=O)N(C1=C(N)C(=O)c2ccccc2C1=O)c1ccccc1 | 78
Cc1ccc(NC(=O)c2ccc3c(c2)OCO3)cc1Cl | -123*
FC(F)(F)c1cc(Cl)c2nc(-c3ccccc3)cn2c1 | -80*
CCc1ccc(/C=N/NC(=O)c2c[nH]c3ccccc23)s1 | -132*
COc1ccccc1Nc1nc(-c2cccc([N+](=O)[O-])c2)cs1 | -77*
Nc1c(C(=O)Nc2ccccc2)sc2ncc([N+](=O)[O-])cc12 | -63*
O=C(NCc1cccnc1)c1cc(-c2cccs2)on1 | -92*
CCOC(=O)c1sc(-c2ccc(C)cc2)c(C#N)c1C | -65*
c1ccc(CSc2nnc(-c3ccco3)o2)cc1 | -97*
O=C(NCc1ccco1)Nc1ccc(Br)cc1Cl | -170*
O=C(c1cc2cc(Br)ccc2o1)N1CCCCC1 | -146*
O=C(Nc1ccc(-c2noc(-c3cccs3)n2)cc1)c1cccnc1 | -94*
CCCCN(CC)C(=O)c1cc2cc3ccc(OC)cc3nc2o1 | -111*
CCOc1cc(/C=N/Nc2cc(C)nc(-n3nc(C)cc3C)n2)ccc1O | 68
O=C(Nc1ccc(Cl)cc1)Nc1ccccc1Sc1ncc([N+](=O)[O-])s1 | -90*
Cc1ccc(Cn2c(CCNc3nc(-c4ccc(Cl)c([N+](=O)[O-])c4)cs3)nc3cc(Cl)c(Cl)cc32)cc1 | -78*
CCCCC(=O)Nc1ccc2c(c1)nc1n2CCSC1 | -84*
COc1cccc(-c2nc3ccc(C(=O)N4CCCC(O)C4)cc3o2)c1 (stereo not given) | -91*
Fc1ccc(-c2nnc(-c3ccc(F)cc3)o2)cc1 | -185*
CCOC(=O)c1cc([N+](=O)[O-])sc1NC(=O)c1ccc(S(=O)(=O)N2CC3(C)CC2CC(C)(C)C3)cc1 (stereo not given) | 55
O=C(Cn1cnc2c(oc3nc4c(cc32)CCCC4)c1=O)Nc1cccc(Cl)c1 | 66
O=C(NC1CCCCC1)c1cc(-c2ccc(F)cc2)on1 | -156*
Cc1ccc(-c2ocnc2C(=O)Nc2nc(C)cs2)cc1 | -91*
CC(=O)Nc1cccc(C(=O)N/N=C/c2ccccc2F)c1 | -109*
SMILES | aSyn UTR act
Cc1cc(C)nc(Nc2nc3ccccc3[nH]2)n1 | -109*
CC(=O)Nc1ccccc1C(=O)C(=O)Nc1cccc(Br)c1 | -79*
Cc1nc2ccccc2n1CCCOc1ccccc1 | -89*
CN(C)c1ccc(C(O)Cc2nc3ccccc3n2C)cc1 (stereo not given) | -97*
COC(=O)/C(=C\c1ccc(O)cc1)c1nc2ccccc2[nH]1 | -186*
COc1cc(-c2noc(-c3cccs3)n2)cc(OC)c1OC | -95*
Cc1cccc(N(C)S(=O)(=O)c2ccc(-c3cc(C)no3)s2)c1 | 88
CC(C)(C)c1ccc(C(=O)NCC(=O)OCC(=O)Nc2nc(-c3ccc(F)cc3)cs2)cc1 | -175*
Cc1ccc(S(=O)(=O)CCC(=O)N(CCN2CCOCC2)c2nc3ccccc3s2)cc1 | -75*
COc1cccc(NC(=O)NCc2ccccc2Cl)c1 | -73*
CCN(CC)c1ccc(/C=N/NC(=O)c2ccc3nc[nH]c3c2)c(O)c1 | 93
CCOc1cc(C2c3c(n[nH]c3C)C(=O)N2c2ccc(Br)cc2)ccc1O (stereo not given) | -62*
CSc1ccccc1OCc1cc(C(=O)N(C)Cc2ccc(C)o2)no1 | -123*
CCOc1ccc(-c2cc(CCCC(=O)NCc3ccco3)no2)cc1 | 73
O=C(Nc1cccc(Br)c1)c1cc2ccccc2o1 | -184*
Cc1cccc(-c2nc(C#N)c(NCC3CCCO3)o2)c1 (stereo not given) | -112*
Cc1ccccc1NC(=O)C(=O)c1cn(C)c2ccccc12 | -133*
O=[N+]([O-])c1ncccc1OCc1ccc(Cl)c(Cl)c1 | -121*
c1ccc(CCSc2ncnc3nc[nH]c23)cc1 | -75*
O=C(/C=C/c1ccco1)Nc1ccc2nn(-c3ccccc3)nc2c1 | -209*
COCCNC(=O)c1ccc(-c2csc(C)n2)cc1 | -64*
NC(N)=NS(=O)(=O)c1ccc(N/C=C/C(=O)c2ccc(Cl)c(Cl)c2)cc1 | -119*
COc1ccc(Nc2nc(-c3sc(C)nc3C)cs2)c(OC)c1 | -124*
CC1CCN(c2ncnc3c2cnn3-c2ccccc2)CC1 | -119*
O=C(Nc1nc2c(s1)CN(Cc1ccccc1)CC2)c1c(F)cccc1F | -82*
SMILES | aSyn UTR act
CC(C)c1ccc(OCc2ccc(C(=O)NN3CCN(C)CC3)o2)cc1 | -134*
COc1cc(OC)cc(-c2cc3nc(C)c(CCC(=O)NCc4ccccc4)c(C)n3n2)c1 | 75
COC(=O)c1cccc(NC(=O)c2cc3ccccc3o2)c1 | -105*
C/C(=N\NC(=O)c1ccccc1F)c1cccc(NC(=O)c2ccccc2)c1 | -94*
O=C(NC1CCCCCC1)c1cccs1 | -81*
Cc1c(C(N)=O)sc2nc(-c3ccccc3)cn12 | -105*
Cc1nonc1NC(=O)c1oc2ccc(F)cc2c1C | -73*
COc1ccc(C2C(CC(=O)O)=C(Nc3ccccc3)C(=O)N2c2ccccc2)cc1 (stereo not given) | -86*
Cc1ccccc1/C(N)=N/OC(=O)c1ccc(F)cc1 | -177*
O=C(COc1cccc2cccnc12)Nc1nccs1 | -85*
Cn1c(NCc2ccc(Cl)cc2)nc2ccccc21 | -100*
CCn1cc(/C=C/C(=O)c2ccc(O)cc2)c(C)n1 | -105*
CCc1ccccc1NC(=S)N1N=CCC1c1ccccc1 (stereo not given) | -71*
COc1ccc(/C=N/N2CCN(c3ccccc3OC)CC2)cc1Br | -101*
COc1ccc(Cn2c(C3CC3)nc3ccc(NC(C)=O)cc3c2=O)cc1 | -121*
Cc1ccc(NC(=O)CS(=O)c2ccccc2N)c(C)c1 (stereo not given) | -96*
N#C/C(=C/c1ccc(N2CCCCCC2)o1)c1cccc(F)c1 | -286*
c1ccc(-c2nc3c([nH]2)CCc2nonc2-3)cc1 | -66*
CCOC(=O)/C(=C\c1cccnc1)C(=O)c1cc(C(C)=O)c(Nc2ccccc2)s1 | 83
CN1Cc2c(N3CCOCC3)nc3sc(C(=O)c4ccc(Br)cc4)c(N)c3c2CC1(C)C | 105
C/C(=N\NC(=O)c1ccccc1F)c1cccc(NC(=O)c2ccc(C)cc2)c1 | -74*
O=C(NC1=NCCS1)c1csc2ccccc12 | -183*
Cc1cccc(OCCCn2c(CO)nc3ccccc32)c1 | -84*
CC(=O)c1cccc(NC(=S)NC(=O)c2ccccc2C)c1 | -64*
Cc1oncc1-c1csc(-c2ccccc2)n1 | -82*
SMILES | aSyn UTR act
CCC(NC(=O)Nc1nnc(C(F)(F)F)s1)(C(F)(F)F)C(F)(F)F | 109
COc1cccc(C(=O)Nc2nc3ccccc3s2)c1 | -108*
CCN1CCN(c2ncnc3c2cnn3-c2ccccc2)CC1 | -98*
Cn1c2ccccc2c(=O)c2cc(C#Cc3ccc(N)cc3)ccc21 | -89*
COc1ccccc1/C=N/NC(=Nc1ccc(C)cc1)c1nc2ccccc2s1 | -99*
CC(C)C(=O)Nc1cccc(NC(=S)NC(=O)c2cccs2)c1 | -126*
CCc1ccc(CNc2ccc3c(c2)ncn3C(C)(C)C)cc1 | -156*
CSc1nc(N(C)NC(=O)c2ccc(F)cc2)c2ccccc2n1 | 77
CC(=O)c1cccc(NC(=S)NC(=O)c2ccccc2)c1 | -141*
Cc1nc(NC(=S)NC(=O)c2ccccc2)sc1C | -161*
O=C1CN(C(=S)NC(=O)c2ccc(-c3ccccc3)cc2)CCN1 | -79*
CC(=O)c1cccc(NC(=S)NC(=O)c2cccc(Cl)c2)c1 | -160*
CCOc1ccc(NC(=O)c2ccco2)c([N+](=O)[O-])c1 | -131*
COc1ccc(NC(=O)C(=O)N/N=C\c2ccc(CNC(=O)C(=O)Nc3ccc(C)c(C)c3)o2)c(OC)c1 | 88
Cc1ccc(O)c(N=CC2=C(O)c3ccccc3C2=O)c1 | -156*
CC(C)(O)C#Cc1ccc(C(=O)Nc2ccc3c(c2)OCO3)s1 | -143*
COc1ccc(C(C#N)=C2C=CC(=NO)C=C2)cc1 | -148*

High-throughput results: PubChem BioAssay, Broad Institute
